The values that follow come from the supplement of paper PMC10849652.

About 8,800 targets were measured; listed, in parts, are those with a hit and a random draw of the rest. About 0.5% of all pairs of compound and target were hits. A number with no mark means an inactive call.

Chain of UniProt Q14008 (Q14008 whole entry, looked up): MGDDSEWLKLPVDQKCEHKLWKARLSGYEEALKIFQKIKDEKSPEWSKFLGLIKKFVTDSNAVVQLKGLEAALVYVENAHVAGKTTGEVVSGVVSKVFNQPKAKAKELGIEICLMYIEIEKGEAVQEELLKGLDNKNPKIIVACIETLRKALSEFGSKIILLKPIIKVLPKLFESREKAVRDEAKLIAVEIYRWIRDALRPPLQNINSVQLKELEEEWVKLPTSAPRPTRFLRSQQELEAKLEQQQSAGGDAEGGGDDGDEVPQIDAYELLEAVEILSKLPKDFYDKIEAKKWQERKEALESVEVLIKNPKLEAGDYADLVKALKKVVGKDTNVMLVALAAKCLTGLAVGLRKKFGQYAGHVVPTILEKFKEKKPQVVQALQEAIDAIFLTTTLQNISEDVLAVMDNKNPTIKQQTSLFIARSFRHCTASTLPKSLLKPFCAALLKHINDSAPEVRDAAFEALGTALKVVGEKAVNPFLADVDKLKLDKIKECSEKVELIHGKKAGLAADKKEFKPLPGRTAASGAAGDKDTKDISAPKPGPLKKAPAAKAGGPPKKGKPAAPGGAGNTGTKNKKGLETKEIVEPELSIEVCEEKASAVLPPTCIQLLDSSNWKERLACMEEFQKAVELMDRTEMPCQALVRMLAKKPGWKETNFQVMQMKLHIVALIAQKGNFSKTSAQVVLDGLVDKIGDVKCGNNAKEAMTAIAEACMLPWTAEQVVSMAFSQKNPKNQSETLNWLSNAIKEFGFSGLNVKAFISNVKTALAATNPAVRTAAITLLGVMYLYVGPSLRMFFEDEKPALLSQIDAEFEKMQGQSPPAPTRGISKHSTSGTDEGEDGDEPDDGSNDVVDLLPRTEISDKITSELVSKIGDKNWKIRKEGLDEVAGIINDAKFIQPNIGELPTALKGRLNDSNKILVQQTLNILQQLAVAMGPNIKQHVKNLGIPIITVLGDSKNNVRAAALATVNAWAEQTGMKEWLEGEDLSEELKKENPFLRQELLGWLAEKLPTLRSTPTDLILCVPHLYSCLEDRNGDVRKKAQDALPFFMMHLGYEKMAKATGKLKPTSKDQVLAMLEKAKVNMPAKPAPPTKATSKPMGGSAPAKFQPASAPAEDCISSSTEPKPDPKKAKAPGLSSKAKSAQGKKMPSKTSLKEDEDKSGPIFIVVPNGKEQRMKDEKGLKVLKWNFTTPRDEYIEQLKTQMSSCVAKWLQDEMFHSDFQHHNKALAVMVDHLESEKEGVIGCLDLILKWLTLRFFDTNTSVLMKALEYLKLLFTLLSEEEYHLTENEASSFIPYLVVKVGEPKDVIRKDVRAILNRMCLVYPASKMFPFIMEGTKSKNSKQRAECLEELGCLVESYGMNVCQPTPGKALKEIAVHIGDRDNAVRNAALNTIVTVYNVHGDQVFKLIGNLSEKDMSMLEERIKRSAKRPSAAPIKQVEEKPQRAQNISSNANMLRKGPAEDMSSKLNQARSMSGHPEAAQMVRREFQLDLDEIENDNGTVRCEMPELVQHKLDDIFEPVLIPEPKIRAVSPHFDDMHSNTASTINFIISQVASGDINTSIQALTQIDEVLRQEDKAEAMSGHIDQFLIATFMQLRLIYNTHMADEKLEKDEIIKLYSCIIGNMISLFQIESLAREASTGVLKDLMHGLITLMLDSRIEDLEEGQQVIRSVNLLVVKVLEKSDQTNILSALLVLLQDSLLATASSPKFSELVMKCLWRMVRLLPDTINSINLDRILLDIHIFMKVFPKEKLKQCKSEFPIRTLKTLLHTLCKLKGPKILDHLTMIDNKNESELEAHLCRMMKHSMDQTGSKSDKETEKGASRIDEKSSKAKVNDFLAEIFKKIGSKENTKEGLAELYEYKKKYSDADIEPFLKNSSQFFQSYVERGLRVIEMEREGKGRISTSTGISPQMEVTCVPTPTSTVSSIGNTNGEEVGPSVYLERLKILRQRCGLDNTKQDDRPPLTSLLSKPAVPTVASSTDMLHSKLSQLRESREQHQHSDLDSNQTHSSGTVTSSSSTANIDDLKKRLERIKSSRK
Chain of UniProt Q8TDD1 (Q8TDD1 whole entry, looked up): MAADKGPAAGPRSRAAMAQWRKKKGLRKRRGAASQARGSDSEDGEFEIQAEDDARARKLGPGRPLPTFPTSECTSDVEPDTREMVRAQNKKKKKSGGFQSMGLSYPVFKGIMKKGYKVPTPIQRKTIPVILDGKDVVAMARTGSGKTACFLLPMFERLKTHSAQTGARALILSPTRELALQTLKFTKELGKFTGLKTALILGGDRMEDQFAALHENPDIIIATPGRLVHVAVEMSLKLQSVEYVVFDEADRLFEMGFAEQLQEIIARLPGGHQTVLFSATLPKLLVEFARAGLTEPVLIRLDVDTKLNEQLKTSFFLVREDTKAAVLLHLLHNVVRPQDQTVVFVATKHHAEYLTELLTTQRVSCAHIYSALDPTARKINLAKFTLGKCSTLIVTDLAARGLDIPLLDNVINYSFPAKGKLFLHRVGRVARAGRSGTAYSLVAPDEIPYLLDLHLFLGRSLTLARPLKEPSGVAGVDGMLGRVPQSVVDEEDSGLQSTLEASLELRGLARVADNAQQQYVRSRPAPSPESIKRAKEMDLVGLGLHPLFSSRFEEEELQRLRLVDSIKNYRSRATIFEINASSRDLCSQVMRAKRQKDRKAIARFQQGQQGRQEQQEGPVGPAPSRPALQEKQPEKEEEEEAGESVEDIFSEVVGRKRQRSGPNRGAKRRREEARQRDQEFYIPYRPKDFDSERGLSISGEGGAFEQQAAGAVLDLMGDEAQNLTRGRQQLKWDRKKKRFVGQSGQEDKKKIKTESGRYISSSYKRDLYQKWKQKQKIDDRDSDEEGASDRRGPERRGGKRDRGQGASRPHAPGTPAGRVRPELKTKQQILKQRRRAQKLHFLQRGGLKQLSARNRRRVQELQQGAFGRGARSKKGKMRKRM
Chain of UniProt Q96DG6 (Q96DG6 whole entry, looked up): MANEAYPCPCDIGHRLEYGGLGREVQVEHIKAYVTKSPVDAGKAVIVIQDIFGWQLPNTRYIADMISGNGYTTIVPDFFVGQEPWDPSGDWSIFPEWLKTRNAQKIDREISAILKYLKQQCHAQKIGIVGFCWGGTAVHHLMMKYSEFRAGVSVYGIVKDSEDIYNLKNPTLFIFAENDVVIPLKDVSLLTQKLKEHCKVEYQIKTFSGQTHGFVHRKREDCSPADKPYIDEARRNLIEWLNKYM
Chain of UniProt Q9NPI6 (Q9NPI6 whole entry, looked up): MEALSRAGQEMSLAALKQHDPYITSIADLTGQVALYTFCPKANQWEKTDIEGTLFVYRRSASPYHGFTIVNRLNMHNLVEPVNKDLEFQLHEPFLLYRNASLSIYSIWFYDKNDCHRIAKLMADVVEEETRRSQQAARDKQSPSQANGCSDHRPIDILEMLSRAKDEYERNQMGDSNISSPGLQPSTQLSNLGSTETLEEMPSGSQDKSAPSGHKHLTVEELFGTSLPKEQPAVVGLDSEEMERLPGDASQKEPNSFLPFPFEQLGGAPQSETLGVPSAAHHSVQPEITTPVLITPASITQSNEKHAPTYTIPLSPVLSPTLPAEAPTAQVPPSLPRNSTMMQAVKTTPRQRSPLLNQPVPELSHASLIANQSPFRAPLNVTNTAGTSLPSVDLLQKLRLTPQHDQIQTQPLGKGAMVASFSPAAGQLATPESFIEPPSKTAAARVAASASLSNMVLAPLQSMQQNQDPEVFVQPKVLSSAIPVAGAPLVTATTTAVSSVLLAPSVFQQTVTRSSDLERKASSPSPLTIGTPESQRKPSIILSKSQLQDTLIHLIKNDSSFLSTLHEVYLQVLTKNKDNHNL
Chain of UniProt P41240 (P41240 whole entry, looked up): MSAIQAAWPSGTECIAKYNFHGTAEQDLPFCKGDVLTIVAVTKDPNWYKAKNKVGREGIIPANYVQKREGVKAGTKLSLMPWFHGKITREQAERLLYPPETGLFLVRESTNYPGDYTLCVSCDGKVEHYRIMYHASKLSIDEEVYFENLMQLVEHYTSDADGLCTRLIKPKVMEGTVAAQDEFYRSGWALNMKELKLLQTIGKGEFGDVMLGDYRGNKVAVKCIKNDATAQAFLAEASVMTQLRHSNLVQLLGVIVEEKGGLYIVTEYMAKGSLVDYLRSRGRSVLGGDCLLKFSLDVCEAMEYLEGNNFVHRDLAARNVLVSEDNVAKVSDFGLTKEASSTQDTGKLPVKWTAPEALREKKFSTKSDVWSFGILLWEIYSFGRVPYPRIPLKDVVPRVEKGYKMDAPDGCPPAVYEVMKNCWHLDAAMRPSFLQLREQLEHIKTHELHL
Chain of UniProt Q8IWF6 (Q8IWF6 whole entry, looked up): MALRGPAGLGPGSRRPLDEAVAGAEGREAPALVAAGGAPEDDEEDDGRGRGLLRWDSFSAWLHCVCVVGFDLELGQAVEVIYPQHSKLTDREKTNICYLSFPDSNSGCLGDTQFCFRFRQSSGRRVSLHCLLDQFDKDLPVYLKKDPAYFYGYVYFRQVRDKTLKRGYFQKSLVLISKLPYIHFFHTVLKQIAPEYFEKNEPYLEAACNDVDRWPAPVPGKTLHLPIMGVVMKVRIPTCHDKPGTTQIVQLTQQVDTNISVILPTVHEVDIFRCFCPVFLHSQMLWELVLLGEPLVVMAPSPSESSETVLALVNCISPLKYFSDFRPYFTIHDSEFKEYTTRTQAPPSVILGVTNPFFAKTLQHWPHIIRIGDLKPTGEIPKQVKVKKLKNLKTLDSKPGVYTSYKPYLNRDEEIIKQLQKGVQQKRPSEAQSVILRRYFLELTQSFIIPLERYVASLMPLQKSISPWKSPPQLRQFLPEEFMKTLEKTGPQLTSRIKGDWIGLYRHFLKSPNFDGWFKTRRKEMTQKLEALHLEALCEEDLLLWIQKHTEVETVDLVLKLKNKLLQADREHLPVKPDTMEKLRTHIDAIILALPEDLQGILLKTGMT
Chain of UniProt Q9BW66 (Q9BW66 whole entry, looked up): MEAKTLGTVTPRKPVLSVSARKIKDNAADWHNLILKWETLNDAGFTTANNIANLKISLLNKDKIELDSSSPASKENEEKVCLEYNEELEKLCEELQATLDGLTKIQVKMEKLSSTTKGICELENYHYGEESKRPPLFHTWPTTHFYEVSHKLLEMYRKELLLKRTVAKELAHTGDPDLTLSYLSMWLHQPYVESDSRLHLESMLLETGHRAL

Compound in the assay: C1=CC=C(C=C1)[C@H](COC2=CC3=C(C=C2)NC(=O)N3)NC(=O)C4=CC=CN(C4=O)CC5=CC(=C(C=C5)F)F
Description: log2 fold change, soluble protein after heating vs DMSO (PISA); higher = thermal stabilisation; K562 lysate, 10 uM; active = over 0.2 and 3.5 SD of the protein, either way, in both replicates (recomputed). In outline:
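Values give the log-two fold change in thermal stability against solvent controls, from duplicates. Crude K562 extract at 1 mg/mL protein, made by dounce homogenisation in PBS pH 7.4 with 1 mM MgCl2, was treated with 10 μM compound for 30 min. After 3 min heating across 48°C-58°C, aliquots were pooled, adjusted to 0.5% NP-40 at 4°C and centrifuged at 21,000xg for 90 min. The supernatant was measured by TMTpro 16plex LC-MS/MS with channel sums equalised.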
Regarding DMAC2L (UniProt Q99766), the log2 fold change was -0.031.
Turning to CXCL14 (UniProt O95715), the log2 fold change is 0.002.
As for CMBL (UniProt Q96DG6), the log2 fold change is -0.01.
On to DOCK8 (UniProt Q8NF50), for which the log2 fold change was -0.011.
With DPY19L3 (UniProt Q6ZPD9), the log2 fold change was 0.183.
DCP1A (UniProt Q9NPI6): the log2 fold change is -0.011.
CORO7 isoform 3 (UniProt P57737): the log2 fold change was -0.003.
For CINP isoform 3 (UniProt Q9BW66), the log2 fold change is -0.016.
DENND4A isoform 2 (UniProt Q7Z401): the log2 fold change was -0.02.
With CXorf38 (UniProt Q8TB03), the log2 fold change is 0.021.
For the target DDX54 isoform 2 (UniProt Q8TDD1), the log2 fold change was -0.131.
Regarding CSDE1 isoform 4 (UniProt O75534), the log2 fold change is -0.012.
Regarding COG2 (UniProt Q14746), the log2 fold change is -0.038.
With CKAP5 (UniProt Q14008), the log2 fold change was -0.008.
With DICER1 (UniProt Q9UPY3), the log2 fold change was 0.028.
The value for DENND6A (UniProt Q8IWF6) was -0.101.
Take CSNK2B (UniProt P67870): the log2 fold change was -0.02.
The value for DENND1B (UniProt Q6P3S1) was 0.154.
For CIC (UniProt I3L1Q4), the log2 fold change is 0.006.
With CSK (UniProt P41240), the log2 fold change is -0.039.
Turning to CWC22 (UniProt Q9HCG8), the log2 fold change was -0.033.
For CSTF2 (UniProt P33240), the log2 fold change was -0.027.
